The record followed here is PubChem BioAssay (NCATS).

Structures are written as SMILES. Results filed as inconclusive are left out. Unmarked numbers belong to inactive results. Active and inactive are the calls of the source. The call rests on the fitted dose curve; in most records, active means well fitted inhibition curve with a large enough effect; inconclusive means small, poorly fitted or top-dose-only effect; inactive means flat fitted curve, though single readings scatter. *1 amine or outer side, *2 acyl side, *3 side chain or, on linkers, in order; H or OH if unused. Where a SMILES comes first, the peptide text is derived from it. Bridges are numbered along the chain shown (N, C = ends). [ ]: non-standard residue; d: D form. The star is where a group is joined. X11 = NC1=N[C@@H](O)C[C@H]([C@H](N[*:1])C(=O)[*:2])N1; ΔAla(Z-3-ureido) = NC(=O)N/C=C(\N)C(=O)O; β3hOrn = NCCC[C@H](N)CC(=O)*; Dap = NC[C@H](N)C(=O)O

In test [1] the target is Glutathione peroxidase 1 (Homo sapiens) (UniProt P07203). Put plainly: Primary qHTS Assay for Inhibitors of Recombinant Selenoprotein Glutathione Peroxidase 1 (GPX1) (AID 1845191). The essentials: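 NADPH consumption tracked by fluorescence at 340/450 nm between t=0 and t=15 min, room temperature. Final mix: 10 nM GPX1, 100 nM glutathione reductase, 1 mM GSH, 0.5 mM NADPH, 0.5 mM cumene hydroperoxide, 0.01% BSA; 30 min compound–enzyme preincubation.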
Chain of Glutathione peroxidase 1 (Homo sapiens) (P07203 whole entry, looked up): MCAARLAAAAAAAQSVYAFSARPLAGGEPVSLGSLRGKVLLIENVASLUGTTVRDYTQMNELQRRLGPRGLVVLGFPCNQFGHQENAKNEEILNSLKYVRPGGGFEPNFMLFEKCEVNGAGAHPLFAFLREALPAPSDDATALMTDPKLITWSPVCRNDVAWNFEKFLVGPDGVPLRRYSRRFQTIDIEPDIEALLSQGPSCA
In general terms: In qHTS, concentration-response curves come from the screen itself.

In test [2] the target is Phospholipid hydroperoxide glutathione peroxidase GPX4 (Homo sapiens) (UniProt P36969). Put plainly: Primary qHTS Assay for Inhibitors of Recombinant Selenoprotein Glutathione Peroxidase 4 (GPX4) (AID 1845192). On activity change, negative = inhibition: series mostly up to about 50 µM. The essentials:
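NADPH consumption followed by fluorescence at 340/450 nm, t=0 and after 15 min at room temperature. Reaction started with cumene hydroperoxide (0.5 mM final) after 30 min compound–GPX4 preincubation; final 200 nM GPX4, 100 nM GR, 1 mM GSH, 0.5 mM NADPH.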
Further: nearly all actives have a fitted effect of over 65% in size.
On the % scale 0 is the no-effect control and ±100 the full control effect; potency means the concentration at half of the fitted maximal effect.

Chain of Phospholipid hydroperoxide glutathione peroxidase GPX4 (Homo sapiens) (P36969 whole entry, looked up): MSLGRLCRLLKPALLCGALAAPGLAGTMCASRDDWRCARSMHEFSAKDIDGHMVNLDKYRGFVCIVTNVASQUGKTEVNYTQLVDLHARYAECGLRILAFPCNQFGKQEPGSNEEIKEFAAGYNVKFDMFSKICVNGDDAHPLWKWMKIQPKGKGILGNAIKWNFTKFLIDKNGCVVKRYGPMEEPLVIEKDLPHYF

On to `CNc1ncc(-c2ccc3c(=O)c(C(=O)O)cn(C4CC4)c3c2C)cc1C`, for which the Potency result in test [1] and in test [2] was “inactive” each time.

Regarding `O=C(OC1C(OC(=O)c2cccnc2)C(OC(=O)c2cccnc2)C(OC(=O)c2cccnc2)C(OC(=O)c2cccnc2)C1OC(=O)c1cccnc1)c1cccnc1` (stereo not drawn), the Potency result in test [1] and in test [2] was “inactive” throughout.

With `O=C(O)C[C@@H]1CC[C@H](NC(=O)Cc2cccs2)B(O)O1`, the Potency entry in test [1] and in test [2] was “inactive” each time.

For `OC(CCN1CCCCC1)(c1ccccc1)C1CCCC1` (stereo not drawn), the Potency result in test [1] and in test [2] was “inactive” in each case.

For `C[C@H](Cc1cc2c(c(C(N)=O)c1)N(CCCO)CC2)NCCOc1ccccc1OCC(F)(F)F`, the Potency entry in test [1] and in test [2] was “inactive” each time.

Turning to `Cc1c(OCC(F)(F)F)ccnc1C[S@@](=O)c1nc2ccccc2[nH]1`, the Potency in test [1] was 10.1 µM (active); in test [2], 10 µM (active).

As to `CCCCC(F)(F)C1(O)CCC2C(CC(=O)C2CCCCCCC(=O)O)O1` (stereo not drawn), the Potency result in test [1] and in test [2] was “inactive” each time.

For `CC(=O)c1cc2cccc(OCC(O)CNC(C)C)c2o1` (stereo not drawn), the Potency entry in test [1] and in test [2] was “inactive” in each case.

Turning to `CC(=O)OCC(=O)[C@@]1(O)[C@H](C)C[C@H]2[C@@H]3C[C@H](F)C4=CC(=O)C=C[C@]4(C)[C@@]3(F)[C@@H](O)C[C@@]21C`, the Potency result in test [1] and in test [2] was “inactive” each time.

Turning to `COCC1=C(C(=O)OC(C)OC(=O)OC(C)C)N2C(=O)[C@@H](NC(=O)/C(=N/OC)c3csc(N)n3)[C@H]2SC1` (stereo partly drawn), the values for the Potency in test [1] and in test [2] were 9.04 µM (active) and 10 µM (active), respectively.

For the compound `CCCCCCC(COC(=O)c1cccnc1)(COC(=O)c1cccnc1)COC(=O)c1cccnc1`, the Potency entry in test [1] and in test [2] was “inactive” each time.

For `Clc1ccc(CCCOCCCN2CCCCC2)cc1`, the Potency result in test [1] and in test [2] was “inactive” each time.

Take `CN[C@H]1C(=O)N[C@@H]2Cc3ccc(cc3)Oc3cc4cc(c3O[C@@H]3O[C@H](C(=O)O)[C@@H](O)[C@H](O)[C@H]3NC(=O)CCCCCCCCC(C)C)Oc3ccc(cc3Cl)[C@@H](O)[C@@H]3NC(=O)[C@H](NC(=O)[C@@H]4NC(=O)[C@@H](NC2=O)c2cc(cc(O)c2Cl)Oc2cc1ccc2O)c1ccc(O)c(c1)-c1c(O[C@H]2O[C@H](CO)[C@@H](O)[C@H](O)[C@@H]2O)cc(O)cc1[C@@H](C(=O)NCCCN(C)C)NC3=O`: the Potency result in test [1] and in test [2] was “inactive” throughout.

`CCN(CC)CCS(=O)(=O)[C@@H]1CCN2C(=O)c3coc(n3)CC(=O)C[C@H](O)/C=C(C)/C=C/CNC(=O)/C=C/[C@@H](C)[C@@H](C(C)C)OC(=O)[C@@H]12`: the Potency entry in test [1] is “inactive”. The Potency in test [2] was 6.31 µM (active).

As for `Cc1cc(C#N)cc(C)c1Oc1nc(Nc2ccc(C#N)cc2)nc(N)c1Br`, the Potency result in test [1] and in test [2] was “inactive” throughout.

In the case of `Cn1c(=O)cc(N2CCC[C@@H](N)C2)n(Cc2cc(F)ccc2C#N)c1=O`, the Potency result in test [1] and in test [2] was “inactive” each time.

For `CCCCC[C@H](O)/C=C/[C@@H]1[C@@H](C/C=C/CCCC(=O)O)[C@@H](O)C[C@H]1O`, the Potency result in test [1] and in test [2] was “inactive” in each case.

Regarding `NCCC[C@H](N)CC(=O)N[C@H]1CNC(=O)[C@H]([C@H]2C[C@H](O)N=C(N)N2)NC(=O)/C(=C/NC(N)=O)NC(=O)[C@H](CO)NC(=O)[C@H](CO)NC1=O` (β3hOrn-[Dap]SS[ΔAla(Z-3-ureido)][X11]; lactam 1-C), the Potency entry in test [1] and in test [2] was “inactive” throughout.

Turning to `CCCCCCCCCCCCOC(=O)CS(=O)(=O)O`, in test [1], the Potency entry is “inactive”. The Potency in test [2] was 14.1 µM (active).

`CCC(=O)OCC(=O)[C@]1(OC(=O)CC)[C@H](C)C[C@H]2[C@H]3[C@H]([C@@H](O)C[C@@]21C)[C@@]1(C)C=CC(=O)C=C1C[C@H]3Cl`: the Potency result in test [1] and in test [2] was “inactive” throughout.

For `CC(C)C[C@H]1C(=O)O[C@H](Cc2ccc(N3CCOCC3)cc2)C(=O)N(C)[C@@H](CC(C)C)C(=O)O[C@H](C)C(=O)N(C)[C@@H](CC(C)C)C(=O)O[C@H](Cc2ccc(N3CCOCC3)cc2)C(=O)N(C)[C@@H](CC(C)C)C(=O)O[C@H](C)C(=O)N1C`, the Potency result in test [1] and in test [2] was “inactive” throughout.

Regarding `Cc1cc(O)ccc1C(C)(C)C`, the Potency entry in test [1] and in test [2] was “inactive” throughout.

`CC[C@@H]1CCN[C@H](C(=O)N[C@@H]([C@H]2O[C@H](SC)[C@H](O)[C@@H](O)[C@H]2O)[C@H](C)Cl)C1`: the Potency result in test [1] and in test [2] was “inactive” in each case.

On to `CC(=O)NC(C=O)C(O)C(O)[C@H](O)CO` (stereo partly drawn), for which the Potency result in test [1] and in test [2] was “inactive” each time.

As for `C=C1CC[C@H](O)C/C1=C\C=C1/CCC[C@]2(C)[C@@H]([C@H](C)CC[C@H](O)C(C)(C)O)CC[C@@H]12`, the Potency result in test [1] was “inactive”. Further, the Potency in test [2] is 14.1 µM (active).

With `CCC[C@@H]1C[C@@H](C(=O)N[C@@H](C2O[C@H](SC)[C@H](O)[C@@H](O)[C@H]2O)[C@H](C)Cl)N(C)C1` (stereo partly drawn), the Potency entry in test [1] and in test [2] was “inactive” each time.

Turning to `O=C(OC[C@H]1O[C@@H](OC(=O)c2cc(O)c(O)c(O)c2)[C@H](O)[C@@H](OC(=O)c2cc(O)c(O)c(O)c2)[C@@H]1O)c1cc(O)c(O)c(O)c1`, the Potency result in test [1] and in test [2] was “inactive” each time.

Take `CCC(=C(CC)c1ccc(OP(=O)(O)O)cc1)c1ccc(OP(=O)(O)O)cc1`: the activity, negative = inhibition in test [1] was 1.38% [at 0.4 µM]. For the same compound, the activity change, negative = inhibition in test [2] is 1.61% [at 0.409 µM].

On to `CC1(C)C[C@H]1C(=O)N/C(=C\CCCCSC[C@@H](N)C(=O)O)C(=O)O`, for which the Potency entry in test [1] and in test [2] was “inactive” throughout.

As to `C[C@H]1C[C@H]2[C@H]3CCC4=CC(=O)C=C[C@]4(C)[C@@]3(F)[C@@H](O)C[C@]2(C)[C@@]1(OC(=O)c1ccccc1)C(=O)CO`, the Potency entry in test [1] and in test [2] was “inactive” in each case.

Turning to `O=C(OC1C[C@@H]2CC3C[C@@H](C1)N2CC3=O)c1c[nH]c2ccccc12` (stereo partly drawn), the Potency result in test [1] and in test [2] was “inactive” throughout.

As to `CC[C@H]1OC(=O)C[C@@H](OC(C)=O)[C@H](C)[C@@H](O[C@@H]2O[C@H](C)[C@@H](O[C@H]3C[C@@](C)(O)[C@@H](OC(=O)CC(C)C)[C@H](C)O3)[C@H](N(C)C)[C@H]2O)[C@@H](CC=O)C[C@@H](C)C(=O)/C=C/C(C)=C/[C@@H]1CO[C@@H]1O[C@H](C)[C@@H](O)[C@@H](OC)[C@H]1OC`, the Potency result in test [1] and in test [2] was “inactive” each time.

Turning to `CN[C@@H]1[C@@H](O[C@H]2O[C@H](CO)[C@@H](N)[C@H](O)[C@H]2O)O[C@H]2C[C@@H](N)[C@H](O[C@H]3[C@H](O)[C@@H](O)[C@H](N)C[C@@H]3N)O[C@@H]2[C@@H]1O`, the Potency result in test [1] and in test [2] was “inactive” in each case.

Take `CCCCCCCCCCCCCCCC(=O)OC1C(SC)OC(C(NC(=O)C2CC(CCC)CN2C)C(C)Cl)C(O)C1O` (stereo not drawn): the Potency result in test [1] and in test [2] was “inactive” throughout.
